Measurements taken from PubChem BioAssay (NCATS).
Values without a mark were called inactive. Results filed as inconclusive are left out. Activity calls are given as the source filed them. Unless noted, calls come from the whole dose curve; as a rule, active = well fitted curve in either direction with a large enough effect (not every such curve was filed as active); inconclusive = small, poorly fitted or top-dose-only effect, or another doubt; inactive = flat fitted curve, though single readings scatter.

Experiments:
[1] = biological target: Lysosomal acid glucosylceramidase (Homo sapiens) (UniProt P04062); experiment: Glucocerebrosidase-p2 (AID 348; in the data active = potency below about 10 µM; note: potency is the fitted concentration of half-maximal effect); conditions: purified GBA, blue fluorogenic substrate, 40 min
Chain of Lysosomal acid glucosylceramidase (Homo sapiens) (P04062 whole entry, looked up): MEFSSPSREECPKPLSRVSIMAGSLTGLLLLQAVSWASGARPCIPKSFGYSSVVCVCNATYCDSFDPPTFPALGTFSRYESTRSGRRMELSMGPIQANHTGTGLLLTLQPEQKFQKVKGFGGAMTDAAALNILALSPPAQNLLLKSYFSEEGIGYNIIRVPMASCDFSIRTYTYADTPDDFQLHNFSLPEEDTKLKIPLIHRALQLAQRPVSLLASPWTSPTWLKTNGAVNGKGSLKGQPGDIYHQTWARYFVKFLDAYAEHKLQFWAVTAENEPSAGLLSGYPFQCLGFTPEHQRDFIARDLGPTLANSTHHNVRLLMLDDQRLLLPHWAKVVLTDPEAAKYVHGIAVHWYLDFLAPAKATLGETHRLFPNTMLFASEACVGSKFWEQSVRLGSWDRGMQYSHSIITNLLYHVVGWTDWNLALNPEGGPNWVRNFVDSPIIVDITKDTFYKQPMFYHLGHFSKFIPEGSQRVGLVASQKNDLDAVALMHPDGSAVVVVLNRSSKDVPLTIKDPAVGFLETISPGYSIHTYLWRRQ
Outline: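 Normal human glucocerebrosidase (0.2 nM) with blue fluorogenic substrate (80 uM final) in citrate/phosphate pH 5.9 with 10mM sodium taurocholate, 0.01% tween-20; 40 min RT, NaOH/glycine stop; fluorescence Ex 365/Em 440; AC50 from a titration from 0.6 nM upwards.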

[2] = AP1 Signaling Pathway (AID 357); conditions: ME-180 AP-1-bla reporter, EGF-induced, beta-lactamase ratio, 5 h; at 7.69 µM (top of the series) unless noted;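 note: ME-180 reporter cells stimulated with EGF at its EC50 level; % is set by controls: 0 for no effect and ±100 for the full control effect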
Outline: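 Beta-lactamase reporter under AP-1 response element, ME-180 background. Stimulus: EC50 EGF. Compound exposure 5 h, 37 °C. Detection: CCF4, 2.5 h RT, 460/530 nm. Values: AC50 from titration.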

[3] = biological target: Cytochrome P450 1A2 (Homo sapiens) (UniProt P05177); experiment: p450-cyp1a2 (AID 410; calls by dose curve; note: potency is the fitted concentration of half-maximal effect); conditions: recombinant CYP1A2, luciferin-ME demethylation, luminescence; series mostly up to 57 µM
Chain of Cytochrome P450 1A2 (Homo sapiens) (P05177 whole entry, looked up): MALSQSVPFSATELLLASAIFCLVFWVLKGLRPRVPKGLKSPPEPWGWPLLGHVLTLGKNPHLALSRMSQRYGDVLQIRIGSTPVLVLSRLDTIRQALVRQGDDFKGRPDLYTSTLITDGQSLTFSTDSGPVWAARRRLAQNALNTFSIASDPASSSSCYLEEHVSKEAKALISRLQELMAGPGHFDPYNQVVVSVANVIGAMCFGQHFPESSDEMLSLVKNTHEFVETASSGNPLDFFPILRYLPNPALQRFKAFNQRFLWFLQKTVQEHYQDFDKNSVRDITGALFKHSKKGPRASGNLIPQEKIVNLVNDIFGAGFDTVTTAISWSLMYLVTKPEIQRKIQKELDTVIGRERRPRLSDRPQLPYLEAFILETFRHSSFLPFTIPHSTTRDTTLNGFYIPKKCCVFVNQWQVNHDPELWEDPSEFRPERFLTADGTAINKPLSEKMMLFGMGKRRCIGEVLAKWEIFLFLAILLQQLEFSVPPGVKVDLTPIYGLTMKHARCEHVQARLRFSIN
Outline: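 Luminescent demethylation readout: Luciferin-ME (100uM, equal to Km) turned over by 20nM CYP1A2 for 60 min at room temperature after NADPH regeneration addition, following 10 min compound preincubation. Normalization used 57 uM furafylline as full inhibition.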

[4] = NFAT Signaling Pathway (AID 444); conditions: Jurkat NFAT-bla M1, carbachol, beta-lactamase ratio, 5 h; at 7.69 µM (top of the series) unless noted;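 note: carbachol stimulus at about its EC50 of 1 µM final; % is set by controls: 0 for no effect and ±100 for the full control effect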
Outline: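 Read-out: CCF4 FRET ratio (460 nm/530 nm) after 1 h RT dye loading, used for %activity and AC50 from titration series. Cells: Jurkat NFAT-β-lactamase/M1 line, treated with compound plus 1 uM carbachol for 5 h, 37 °C.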

[5] = Stat Signaling Pathway (AID 446); conditions: ME-180 (cervical carcinoma) SIE beta-lactamase reporter, IL-6 stimulated, 5 h; at 7.69 µM (top of the series) unless noted;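 note: ME-180 cervical cancer cells given 40 pM IL-6 alongside compound; SIE-controlled beta-lactamase reporter measured as 460/530 nm FRET emission ratio; % is set by controls: 0 for no effect and ±100 for the full control effect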
Outline: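 Emission at 460 and 530 nm (excitation 405 nm) reports SIE-controlled beta-lactamase in ME-180 cells. Cells received compound with 40 pM IL-6 for 5 hrs at 37 C; data scaled between 300 pM IL-6 and 125 nM JAK-inhibitor controls.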

[6] = biological target: Glucocorticoid receptor (Homo sapiens) (UniProt P04150); experiment: GR-GFP Redistribution (AID 450;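 active = compounds whose dose series gives a full or clear partial fitted curve of increased nuclear translocation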; note: potency is the fitted concentration of half-maximal effect); conditions: U2OS GR-GFP nuclear translocation, laser cytometry, 2 h
Chain of Glucocorticoid receptor (Homo sapiens) (P04150 whole entry, looked up, the tested form may be a part): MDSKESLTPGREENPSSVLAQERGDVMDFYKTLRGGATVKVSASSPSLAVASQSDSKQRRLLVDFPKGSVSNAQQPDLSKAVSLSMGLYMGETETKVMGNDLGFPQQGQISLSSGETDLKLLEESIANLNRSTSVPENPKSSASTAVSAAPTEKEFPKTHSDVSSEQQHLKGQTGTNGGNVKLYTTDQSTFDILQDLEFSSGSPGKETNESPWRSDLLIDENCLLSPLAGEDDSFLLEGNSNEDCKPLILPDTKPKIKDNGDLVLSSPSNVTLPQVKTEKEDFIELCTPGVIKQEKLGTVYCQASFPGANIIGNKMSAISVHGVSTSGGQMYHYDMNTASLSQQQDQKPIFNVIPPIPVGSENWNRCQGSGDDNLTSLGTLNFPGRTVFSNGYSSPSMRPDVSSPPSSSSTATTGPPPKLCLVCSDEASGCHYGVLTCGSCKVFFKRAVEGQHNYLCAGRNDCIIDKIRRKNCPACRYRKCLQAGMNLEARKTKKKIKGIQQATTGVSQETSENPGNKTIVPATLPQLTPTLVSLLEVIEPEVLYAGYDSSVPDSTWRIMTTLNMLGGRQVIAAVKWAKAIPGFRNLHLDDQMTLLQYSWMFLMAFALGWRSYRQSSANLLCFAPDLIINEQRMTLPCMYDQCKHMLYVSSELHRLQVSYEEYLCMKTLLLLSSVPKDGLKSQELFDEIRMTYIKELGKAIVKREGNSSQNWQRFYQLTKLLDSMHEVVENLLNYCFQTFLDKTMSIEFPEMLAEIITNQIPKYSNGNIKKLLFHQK

[7] = biological target: Glucocorticoid receptor (Homo sapiens) (UniProt P04150); experiment: GR-EFC Redistribution (AID 451; calls by dose curve; note: potency is the fitted concentration of half-maximal effect); conditions: CHO-K1 GR-EFC translocation, beta-gal luminescence, 2 h
Outline: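 Translocation of GR-ED fusion to nuclear EA restores b-gal, read by luminescence after 1 h room-temperature detection. Engineered CHO-K1 biosensor cells, 1,000/well, exposed 2 h at 37 C to titrations up to 46 uM final.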

[8] = biological target: Mitogen-activated protein kinase 10 (Mus musculus) (UniProt Q61831); experiment: JNK3 AlphaScreen Assay (AID 530); conditions: JNK3 lysate, c-Jun phosphorylation; series mostly up to 57.1 µM;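 note: kinase came from lysate of stimulated human HepG2 cells; signal reports phosphorylation of biotinylated GST-cJun 1-79 at Ser73 with 10 µM ATP; % is set by controls: 0 for no effect and ±100 for the full control effect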
Outline: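 qHTS titrations with 15 min compound pre-incubation before adding ATP (10 uM final). Read-out: AlphaScreen of Ser73-phosphorylated biotin-GST-cJun using HepG2 lysate JNK3 activated by IL-1β and TNFα.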

[9] = biological target: 3',5'-cyclic-AMP phosphodiesterase 4B (Homo sapiens) (UniProt Q07343); experiment: qHTS Assay for Inhibitors of PDE-IV (AID 607; active = well fitted activation curve with a large enough effect in the main read-out, with a control signal flat, not every such curve was filed as active; note: % of control where 0% means no effect); conditions: HEK293 ACTOne CNG channel cells, membrane potential fluorescence; series mostly up to 22.9 µM
Chain of 3',5'-cyclic-AMP phosphodiesterase 4B (Homo sapiens) (Q07343 whole entry, looked up): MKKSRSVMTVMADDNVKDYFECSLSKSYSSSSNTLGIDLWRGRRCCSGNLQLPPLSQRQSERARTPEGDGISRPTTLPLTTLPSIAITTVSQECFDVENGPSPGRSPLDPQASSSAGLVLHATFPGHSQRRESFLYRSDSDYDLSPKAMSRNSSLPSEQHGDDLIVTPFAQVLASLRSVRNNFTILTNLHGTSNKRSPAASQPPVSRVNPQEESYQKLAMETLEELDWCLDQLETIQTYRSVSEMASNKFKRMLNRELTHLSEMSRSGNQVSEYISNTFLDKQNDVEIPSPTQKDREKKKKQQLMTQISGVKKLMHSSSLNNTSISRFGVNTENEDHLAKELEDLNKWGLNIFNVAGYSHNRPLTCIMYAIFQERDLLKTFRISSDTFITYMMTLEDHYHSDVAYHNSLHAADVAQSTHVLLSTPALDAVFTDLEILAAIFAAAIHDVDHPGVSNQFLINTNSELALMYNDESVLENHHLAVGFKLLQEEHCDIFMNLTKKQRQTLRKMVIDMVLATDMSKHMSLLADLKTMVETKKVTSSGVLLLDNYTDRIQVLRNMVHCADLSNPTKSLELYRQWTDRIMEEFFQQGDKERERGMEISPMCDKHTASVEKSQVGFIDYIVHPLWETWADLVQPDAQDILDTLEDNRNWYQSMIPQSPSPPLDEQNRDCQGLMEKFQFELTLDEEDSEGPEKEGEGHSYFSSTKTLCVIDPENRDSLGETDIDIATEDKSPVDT
Outline: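 The readout is membrane depolarisation from a cAMP-sensing CNG channel, detected with a potential dye at ex 535/em 590. Cells were HEK293-derived (endogenous PDE-IV) at 1000 cells/well, titrated up to 22.9 uM final.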

[10] = Primary qHTS for small molecule stabilizers of the endoplasmic reticulum resident proteome: Secreted ER Calcium Modulated Protein (SERCaMP) assay (AID 1508630; active = well fitted curve in the direction sought with a large enough effect; an effect the other way counts as inactive or inconclusive; note: % is set by controls: 0 for no effect and ±100 for the full control effect); conditions: SH-SY5Y GLuc-SERCaMP (Gaussia luciferase released on ER calcium loss) secretion, thapsigargin, luminescence; series mostly up to 38.4 µM
Outline: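 The SH-SY5Y reporter protocol was run at 3 concentrations up to 38.3 uM (primary) or 11 concentrations (follow-up): 16 h compound, 100 nM thapsigargin for 4 h, then extracellular luciferase luminescence.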

[11] = biological target: Cytochrome P450 3A4 (Homo sapiens) (UniProt P08684); experiment: qHTS Assay for Activators of Cytochrome P450 3A4 (AID 885; active = well fitted curve in the direction sought with a large enough effect; an effect the other way counts as inactive or inconclusive; note: nearly all actives have a fitted effect of over 65% in size); conditions: recombinant CYP3A4, Luciferin-PPXE luminescence, 60 min; series mostly up to 57.1 µM
Chain of Cytochrome P450 3A4 (Homo sapiens) (P08684 whole entry, looked up): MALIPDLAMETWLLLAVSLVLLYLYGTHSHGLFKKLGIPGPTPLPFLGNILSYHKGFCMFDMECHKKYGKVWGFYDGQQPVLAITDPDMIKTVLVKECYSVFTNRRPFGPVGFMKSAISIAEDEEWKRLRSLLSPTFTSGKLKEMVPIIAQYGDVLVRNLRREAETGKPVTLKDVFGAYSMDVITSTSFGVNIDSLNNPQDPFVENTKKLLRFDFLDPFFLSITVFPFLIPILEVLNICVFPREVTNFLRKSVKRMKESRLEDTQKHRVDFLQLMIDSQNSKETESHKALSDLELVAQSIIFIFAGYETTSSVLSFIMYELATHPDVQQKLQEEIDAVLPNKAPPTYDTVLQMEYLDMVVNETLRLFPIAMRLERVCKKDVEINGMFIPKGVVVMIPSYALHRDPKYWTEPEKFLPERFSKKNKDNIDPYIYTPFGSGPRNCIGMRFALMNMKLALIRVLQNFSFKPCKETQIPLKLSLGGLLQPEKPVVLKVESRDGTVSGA
Outline: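 Activators are scored by enhanced luminescence from CYP3A4 conversion of luciferin-PPXE (25uM, equal to KM) to luciferin, after 60 min at RT with an NADPH-regenerating system.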

[12] = biological target: Cytochrome P450 2C19 (Homo sapiens) (UniProt P33261); experiment: qHTS Assay for Inhibitors and Substrates of Cytochrome P450 2C19 (AID 899; active = well fitted curve in the direction sought with a large enough effect; an effect the other way counts as inactive or inconclusive; note: potency is the fitted concentration of half-maximal effect; nearly all actives have a fitted effect of over 60% in size); conditions: recombinant CYP2C19, luciferin-H EGE luminescence; series mostly up to 57.1 µM
Chain of Cytochrome P450 2C19 (Homo sapiens) (P33261 whole entry, looked up): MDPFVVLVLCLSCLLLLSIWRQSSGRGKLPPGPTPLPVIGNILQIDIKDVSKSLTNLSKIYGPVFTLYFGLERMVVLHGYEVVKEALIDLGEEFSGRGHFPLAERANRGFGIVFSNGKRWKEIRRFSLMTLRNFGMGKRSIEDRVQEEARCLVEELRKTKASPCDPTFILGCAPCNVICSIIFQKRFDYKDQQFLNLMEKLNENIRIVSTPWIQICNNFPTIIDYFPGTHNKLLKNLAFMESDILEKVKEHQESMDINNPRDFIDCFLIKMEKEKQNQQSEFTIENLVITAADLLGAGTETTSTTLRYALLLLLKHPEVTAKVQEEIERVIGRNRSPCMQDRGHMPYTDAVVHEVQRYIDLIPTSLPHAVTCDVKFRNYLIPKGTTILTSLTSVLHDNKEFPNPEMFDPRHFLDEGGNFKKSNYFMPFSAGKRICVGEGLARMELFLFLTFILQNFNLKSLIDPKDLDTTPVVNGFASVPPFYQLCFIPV
Outline: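 Luminescence readout of luciferin formed from 10uM Luciferin-H EGE (KM level) by 5 nM CYP2C19 in 50mM KPO4. 60 min NADPH-driven reaction at 37C after 10 min compound preincubation; data scaled to 57uM ketoconazole inhibition.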

[13] = biological target: Ubiquitin carboxyl-terminal hydrolase 1 (Homo sapiens) (UniProt O94782); experiment: Inhibitors of USP1/UAF1: Pilot qHTS (AID 504865; active = well fitted curve in the direction sought with a large enough effect; an effect the other way counts as inactive or inconclusive; note: nearly all actives have a fitted effect of over 35% in size; note: potency is the fitted concentration of half-maximal effect); conditions: purified USP1/UAF1, Ub-rhodamine cleavage fluorescence; series mostly up to 54.9 µM
Chain of Ubiquitin carboxyl-terminal hydrolase 1 (Homo sapiens) (O94782 whole entry, looked up): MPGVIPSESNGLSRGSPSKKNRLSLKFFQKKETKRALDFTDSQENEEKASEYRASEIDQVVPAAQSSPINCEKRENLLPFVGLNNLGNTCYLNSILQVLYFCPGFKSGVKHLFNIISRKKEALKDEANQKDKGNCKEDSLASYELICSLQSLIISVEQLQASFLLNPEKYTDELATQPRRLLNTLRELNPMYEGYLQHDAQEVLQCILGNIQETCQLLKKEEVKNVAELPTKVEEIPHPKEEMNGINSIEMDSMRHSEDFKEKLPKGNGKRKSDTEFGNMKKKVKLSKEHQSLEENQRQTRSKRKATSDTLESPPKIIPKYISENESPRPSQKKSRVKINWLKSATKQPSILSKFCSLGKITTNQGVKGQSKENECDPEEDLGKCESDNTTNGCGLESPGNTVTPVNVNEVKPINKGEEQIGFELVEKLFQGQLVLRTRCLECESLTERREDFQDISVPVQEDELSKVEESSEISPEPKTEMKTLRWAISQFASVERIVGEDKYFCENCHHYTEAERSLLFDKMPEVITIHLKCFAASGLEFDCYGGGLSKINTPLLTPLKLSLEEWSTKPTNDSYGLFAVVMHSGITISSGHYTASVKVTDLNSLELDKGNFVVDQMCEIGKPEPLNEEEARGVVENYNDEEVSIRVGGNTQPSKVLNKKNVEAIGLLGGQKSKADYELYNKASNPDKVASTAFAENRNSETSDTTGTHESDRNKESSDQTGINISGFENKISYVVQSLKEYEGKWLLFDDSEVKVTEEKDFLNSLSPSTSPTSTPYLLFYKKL
Outline: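 1nM USP1/UAF1 + cpd, 15 min RT; start w/ Ub-Rho 150nM final; kinetic FL 480/540 nm, 6 reads q60 s. Buffer 50mM HEPES pH 7.8, 0.5mM EDTA, 1mM TCEP, 0.01% Tween-20, 0.1 mg/ml BSA.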

[14] = Confirmation and Secondary Assay for Modulators of Hemoglobin Beta Chain Splicing at IVS2 654 locus (AID 910; active = well fitted curve in the direction sought with a large enough effect; an effect the other way counts as inactive or inconclusive;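 note: HeLa cells stably carrying EGFP split by mutant beta-globin IVS2-654 intron; per-well total GFP intensity by laser scanning cytometry after 2-day treatment; % of control where 0% means no effect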); conditions: HeLa EGFP-654 splicing reporter, GFP fluorescence, 48 h; series mostly up to 38.3 µM
Outline: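 Readout: per-well total peak green fluorescence (488 nm ex, 500–520 nm em) from objects 5–250 µm, reflecting correct splicing of an EGFP-654 reporter. Compounds were applied for 2 days at 37 °C to overnight-plated HeLa EGFP-654 cells; controls were DMSO and 500 nM IVS2-654 PNA.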

[15] = Confirmation and Secondary Assay for Modulators of Hemoglobin Beta Chain Splicing at IVS2 705 locus (AID 930; active = well fitted curve in the direction sought with a large enough effect; an effect the other way counts as inactive or inconclusive;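 note: HeLa cells stably expressing the EGFP-705 splicing reporter; GFP fluorescence per well restored by corrected splicing of the IVS2-705 intron in EGFP; % of control where 0% means no effect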); conditions: HeLa EGFP-705 splicing reporter, GFP fluorescence, 48 h; series mostly up to 38.3 µM
Outline: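 Assay measures total GFP intensity per well in HeLa EGFP-705 cells after 2 days with compound; mis-splicing normally truncates EGFP, so fluorescence indicates corrected splicing.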

[16] = biological target: Cytochrome P450 3A4 (Homo sapiens) (UniProt P08684); experiment: qHTS Assay for Inhibitors and Substrates of Cytochrome P450 3A4 (AID 884; active = well fitted curve in the direction sought with a large enough effect; an effect the other way counts as inactive or inconclusive; note: potency is the fitted concentration of half-maximal effect; nearly all actives have a fitted effect of over 50% in size); conditions: recombinant CYP3A4, Luciferin-PPXE luminescence; series mostly up to 57.1 µM
Outline: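 Luminescent readout of luciferin produced by CYP3A4 (20 nM) dealkylation of Luciferin-PPXE, 25 uM (its KM). NADPH-driven reaction ran 60 min at RT after 10 min compound preincubation; data scaled to 57 uM ketoconazole as 100% inhibition.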

[17] = biological target: Cytochrome P450 2C9 (Homo sapiens) (UniProt P11712); experiment: qHTS Assay for Inhibitors and Substrates of Cytochrome P450 2C9 (AID 883; active = well fitted curve in the direction sought with a large enough effect; an effect the other way counts as inactive or inconclusive; note: % is set by controls: 0 for no effect and ±100 for the full control effect; nearly all actives have a fitted effect of over 60% in size); conditions: recombinant CYP2C9, luciferin-H luminescence, 60 min; series mostly up to 57.1 µM
Chain of Cytochrome P450 2C9 (Homo sapiens) (P11712 whole entry, looked up): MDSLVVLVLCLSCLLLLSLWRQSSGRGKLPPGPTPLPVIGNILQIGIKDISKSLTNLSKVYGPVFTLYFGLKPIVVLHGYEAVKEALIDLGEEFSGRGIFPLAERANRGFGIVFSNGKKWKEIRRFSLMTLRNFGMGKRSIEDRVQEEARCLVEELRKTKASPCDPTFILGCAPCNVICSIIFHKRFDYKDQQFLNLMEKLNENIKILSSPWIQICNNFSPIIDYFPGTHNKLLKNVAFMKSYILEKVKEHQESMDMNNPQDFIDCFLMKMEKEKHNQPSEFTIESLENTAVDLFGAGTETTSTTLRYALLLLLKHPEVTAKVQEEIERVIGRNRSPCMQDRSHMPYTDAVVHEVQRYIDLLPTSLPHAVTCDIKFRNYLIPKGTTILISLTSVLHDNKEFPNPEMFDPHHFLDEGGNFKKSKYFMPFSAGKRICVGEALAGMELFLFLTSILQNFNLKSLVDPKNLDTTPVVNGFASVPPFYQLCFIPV
Outline: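 Luminescent read-out of deoxyluciferin hydroxylation, normalized to 57uM sulphaphenazole (AC100). Reaction: 10nM enzyme, 100uM Luciferin-H (equal to KM), 25mM KPO4, 10 min compound preincubation, then 60 min with NADPH regeneration, both at 37C.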

| Compound | Potency [1] | activity change, negative = inhibition [2] [%] | Potency [3] | activity change, negative = inhibition [4] [%] | activity, negative = inhibition [5] [%] | Potency [6] [µM] | Potency [7] [µM] | Potency [8] | Potency [9] | outcome [10] | Potency [11] | Potency [12] | Potency [13] | Potency [14] | outcome [15] | Potency [16] | Potency [17] |
| --- | --- | --- | --- | --- | --- | --- | --- | --- | --- | --- | --- | --- | --- | --- | --- | --- | --- |
| COc1ccc(Oc2ncc3nc(C)c(=O)n(CCC#N)c3n2)cc1 | > 11.4 µM | -15.5 | 25.1 µM (active) | 8.56 | -12.9 | > 9.22 | > 46 | inactive | inactive | inactive | – | – | – | – | – | – | – |
| N#Cc1cccc(-c2nc(NCc3ccccc3)c3ccccc3n2)c1 | > 11.4 µM | -14.6 | 0.398 µM (active) | -13.5 | -8.06 | > 46 | > 46 | inactive | – | inactive | inactive | 6.31 µM (active) | 15.8 µM (active) | – | – | – | – |
| COc1ccc(-c2nc3cnc(N4CCOCC4)nc3n(CCC#N)c2=O)cc1 | > 11.4 µM | 3.37 | 3.16 µM (active) | 2.6 | 16.9 | > 9.22 | > 46 | inactive | inactive | inactive | – | – | – | – | – | – | – |
| COc1ccc2[nH]cc(CCNc3nc(-c4ccccc4CN(C)C)nc4ccccc34)c2c1 | > 11.4 µM | -0.774 | 25.1 µM (active) | -26.8 | 4.15 | > 46 | > 46 | inactive | inactive | inactive | inactive | – | inactive | inactive | inactive | – | – |
| Fc1ccc(Nc2nc(-c3ccoc3)nc3ccccc23)cc1 | 7.43 µM (active) | 11.4 | 0.316 µM (active) | -21.4 | 4.98 | > 46 | > 46 | inactive | – | inactive | inactive | – | inactive | – | – | 3.98 µM (active) | – |
| c1cncc(-c2ccc3ncnc(N4CCNCC4)c3c2)c1 | > 11.4 µM | 8.97 | 1.26 µM (active) | 26.4 | 0.928 | > 46 | > 46 | inactive | inactive | inactive | inactive | – | inactive | inactive | inactive | – | – |
| Cc1cccc(CNc2cc(-c3cccc(C#N)c3)ncn2)c1 | > 11.4 µM | -11.1 | 0.158 µM (active) | 7.94 | -3.7 | > 46 | > 46 | inactive | inactive | inactive | inactive | 6.31 µM (active) | – | inactive | inactive | 7.94 µM (active) | – |
| Cc1nc2cnc(Nc3ccccc3)nc2n(Cc2cccs2)c1=O | > 11.4 µM | 6.83 | 1.58 µM (active) | 31.1 | 10.1 | > 9.22 | > 46 | inactive | inactive | inactive | inactive | – | – | – | – | 7.94 µM (active) | – |
| COCCn1c(=O)c(-c2ccc(Cl)cc2)nc2cncnc21 | > 11.4 µM | -10.8 | 0.2 µM (active) | 9.96 | 1.43 | > 9.22 | > 46 | inactive | inactive | inactive | inactive | – | – | – | – | – | – |
| CN(C)C(=O)c1ccc(-c2nc(N(C)Cc3ccco3)c3ccccc3n2)cc1 | > 11.4 µM | -14.5 | 7.94 µM (active) | 18.1 | 3.3 | > 46 | > 46 | inactive | – | inactive | – | – | inactive | inactive | inactive | – | – |
| COc1ccc(-n2c(=O)cnc3cnc(Oc4cccc(Cl)c4)nc32)cc1 | > 11.4 µM | -9.58 | 7.94 µM (active) | 4.93 | -9.34 | > 9.22 | > 46 | inactive | inactive | inactive | inactive | – | – | – | – | – | – |
| COc1ccc(-n2c(=O)c(-c3cn(C)c4ccccc34)nc3cncnc32)cc1 | > 11.4 µM | -24.9 | 0.316 µM (active) | 6.02 | -19.8 | > 9.22 | > 46 | inactive | inactive | inactive | inactive | – | – | – | – | – | inactive |
| Cn1c(=O)c(-c2cccc(Cl)c2)nc2cncnc21 | > 11.4 µM | -7.56 | 0.501 µM (active) | -2.65 | -10.2 | > 9.22 | > 46 | inactive | inactive | inactive | – | – | – | – | – | – | – |
